39 molecules from article PMC9911399, “Two distinct binding modes provide the RNA-binding protein RbFox with extraordinary sequence specificity” can be followed below.

The labels stand for the following.
T1: RBFOX1 RRM RbFoxmut (Fox-RRM*) (Homo sapiens, UniProt Q9NWB1 109-208, R118D;E147R;N151S;E152T)
T1 sequence: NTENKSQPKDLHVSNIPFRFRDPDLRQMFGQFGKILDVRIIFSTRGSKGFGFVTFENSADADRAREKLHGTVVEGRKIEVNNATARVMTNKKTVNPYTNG

B1: GAACUCU (DNA:RNA)
RNA: GGGAGACCGGAAUUCAGAUUGUCCGAACUCUUUAAAUCCCGUCGUAGCCACCA
DNA 1: CAATCTGAATTCCGGTCTCCC
DNA 2: TGGTGGCTACGACGGGATT
B2: CGGUAAG (DNA:RNA)
RNA: GGGAGACCGGAAUUCAGAUUGUCCCGGUAAGUUAAAUCCCGUCGUAGCCACCA
DNA 1: CAATCTGAATTCCGGTCTCCC
DNA 2: TGGTGGCTACGACGGGATT
B3: CCGGUCA (DNA:RNA)
RNA: B2 RNA with G26C, U28G, A29U, A30C, G31A
DNA 1: CAATCTGAATTCCGGTCTCCC
DNA 2: TGGTGGCTACGACGGGATT
B4: UGCGACA (DNA:RNA)
RNA: B2 RNA with C25U, G27C, U28G, A30C, G31A
DNA 1: CAATCTGAATTCCGGTCTCCC
DNA 2: TGGTGGCTACGACGGGATT
B5: UGGGCUC (DNA:RNA)
RNA: B2 RNA with C25U, U28G, A29C, A30U, G31C
DNA 1: CAATCTGAATTCCGGTCTCCC
DNA 2: TGGTGGCTACGACGGGATT
B6: UGGGCUG (DNA:RNA)
RNA: B2 RNA with C25U, U28G, A29C, A30U
DNA 1: CAATCTGAATTCCGGTCTCCC
DNA 2: TGGTGGCTACGACGGGATT
B7: UGGCUGU (DNA:RNA)
RNA: B1 RNA with G25U, A26G, A27G, C30G
DNA 1: CAATCTGAATTCCGGTCTCCC
DNA 2: TGGTGGCTACGACGGGATT
B8: CUGGCUG (DNA:RNA)
RNA: B2 RNA with G26U, U28G, A29C, A30U
DNA 1: CAATCTGAATTCCGGTCTCCC
DNA 2: TGGTGGCTACGACGGGATT
B9: UGGGGGC (DNA:RNA)
RNA: B2 RNA with C25U, U28G, A29G, A30G, G31C
DNA 1: CAATCTGAATTCCGGTCTCCC
DNA 2: TGGTGGCTACGACGGGATT
B10: CUGUGGC (DNA:RNA)
RNA: B2 RNA with G26U, A29G, A30G, G31C
DNA 1: CAATCTGAATTCCGGTCTCCC
DNA 2: TGGTGGCTACGACGGGATT
B11: GGUGCCG (DNA:RNA)
RNA: B2 RNA with C25G, G27U, U28G, A29C, A30C
DNA 1: CAATCTGAATTCCGGTCTCCC
DNA 2: TGGTGGCTACGACGGGATT
B12: CCCAUAA (DNA:RNA)
RNA: B2 RNA with G26C, G27C, U28A, A29U, G31A
DNA 1: CAATCTGAATTCCGGTCTCCC
DNA 2: TGGTGGCTACGACGGGATT
B13: CGUUUAU (DNA:RNA)
RNA: B2 RNA with G27U, A29U, G31U
DNA 1: CAATCTGAATTCCGGTCTCCC
DNA 2: TGGTGGCTACGACGGGATT
B14: GCGCAUA (DNA:RNA)
RNA: B2 RNA with C25G, G26C, U28C, A30U, G31A
DNA 1: CAATCTGAATTCCGGTCTCCC
DNA 2: TGGTGGCTACGACGGGATT
B15: GCAUGUG (DNA:RNA)
RNA: B2 RNA with C25G, G26C, G27A, A29G, A30U
DNA 1: CAATCTGAATTCCGGTCTCCC
DNA 2: TGGTGGCTACGACGGGATT
B16: GCGCAUG (DNA:RNA)
RNA: B2 RNA with C25G, G26C, U28C, A30U
DNA 1: CAATCTGAATTCCGGTCTCCC
DNA 2: TGGTGGCTACGACGGGATT
B17: GCAUAUG (DNA:RNA)
RNA: B2 RNA with C25G, G26C, G27A, A30U
DNA 1: CAATCTGAATTCCGGTCTCCC
DNA 2: TGGTGGCTACGACGGGATT
B18: GCAGAUG (DNA:RNA)
RNA: B2 RNA with C25G, G26C, G27A, U28G, A30U
DNA 1: CAATCTGAATTCCGGTCTCCC
DNA 2: TGGTGGCTACGACGGGATT
B19: GUCCGUC (DNA:RNA)
RNA: B1 RNA with A26U, A27C, U29G, C30U, U31C
DNA 1: CAATCTGAATTCCGGTCTCCC
DNA 2: TGGTGGCTACGACGGGATT
B20: GCACAUG (DNA:RNA)
RNA: B1 RNA with A26C, U29A, C30U, U31G
DNA 1: CAATCTGAATTCCGGTCTCCC
DNA 2: TGGTGGCTACGACGGGATT
B21: GCGCGCA (DNA:RNA)
RNA: B1 RNA with A26C, A27G, U29G, U31A
DNA 1: CAATCTGAATTCCGGTCTCCC
DNA 2: TGGTGGCTACGACGGGATT
B22: GCAUGUC (DNA:RNA)
RNA: B1 RNA with A26C, C28U, U29G, C30U, U31C
DNA 1: CAATCTGAATTCCGGTCTCCC
DNA 2: TGGTGGCTACGACGGGATT
B23: GGCUGGU (DNA:RNA)
RNA: B2 RNA with C25G, G27C, A29G, A30G, G31U
DNA 1: CAATCTGAATTCCGGTCTCCC
DNA 2: TGGTGGCTACGACGGGATT
B24: GAAGAAG (DNA:RNA)
RNA: B2 RNA with C25G, G26A, G27A, U28G
DNA 1: CAATCTGAATTCCGGTCTCCC
DNA 2: TGGTGGCTACGACGGGATT
B25: CACGUCA (DNA:RNA)
RNA: B1 RNA with G25C, A27C, C28G, U31A
DNA 1: CAATCTGAATTCCGGTCTCCC
DNA 2: TGGTGGCTACGACGGGATT
B26: CCUUCGA (DNA:RNA)
RNA: B2 RNA with G26C, G27U, A29C, A30G, G31A
DNA 1: CAATCTGAATTCCGGTCTCCC
DNA 2: TGGTGGCTACGACGGGATT
B27: GUGCUCC (DNA:RNA)
RNA: B1 RNA with A26U, A27G, U31C
DNA 1: CAATCTGAATTCCGGTCTCCC
DNA 2: TGGTGGCTACGACGGGATT
B28: CCUGGUG (DNA:RNA)
RNA: B2 RNA with G26C, G27U, U28G, A29G, A30U
DNA 1: CAATCTGAATTCCGGTCTCCC
DNA 2: TGGTGGCTACGACGGGATT
B29: CUGGGUG (DNA:RNA)
RNA: B2 RNA with G26U, U28G, A29G, A30U
DNA 1: CAATCTGAATTCCGGTCTCCC
DNA 2: TGGTGGCTACGACGGGATT
B30: UGUUGGG (DNA:RNA)
RNA: B2 RNA with C25U, G27U, A29G, A30G
DNA 1: CAATCTGAATTCCGGTCTCCC
DNA 2: TGGTGGCTACGACGGGATT
B31: UGGGUGU (DNA:RNA)
RNA: B2 RNA with C25U, U28G, A29U, A30G, G31U
DNA 1: CAATCTGAATTCCGGTCTCCC
DNA 2: TGGTGGCTACGACGGGATT
B32: UGGGUCG (DNA:RNA)
RNA: B2 RNA with C25U, U28G, A29U, A30C
DNA 1: CAATCTGAATTCCGGTCTCCC
DNA 2: TGGTGGCTACGACGGGATT
B33: UGGGGUG (DNA:RNA)
RNA: B2 RNA with C25U, U28G, A29G, A30U
DNA 1: CAATCTGAATTCCGGTCTCCC
DNA 2: TGGTGGCTACGACGGGATT
B34: UGGGUCC (DNA:RNA)
RNA: B2 RNA with C25U, U28G, A29U, A30C, G31C
DNA 1: CAATCTGAATTCCGGTCTCCC
DNA 2: TGGTGGCTACGACGGGATT
B35: UGUGGUG (DNA:RNA)
RNA: B2 RNA with C25U, G27U, U28G, A29G, A30U
DNA 1: CAATCTGAATTCCGGTCTCCC
DNA 2: TGGTGGCTACGACGGGATT
B36: UGGGUUG (DNA:RNA)
RNA: B2 RNA with C25U, U28G, A29U, A30U
DNA 1: CAATCTGAATTCCGGTCTCCC
DNA 2: TGGTGGCTACGACGGGATT
B37: UGGGGGG (DNA:RNA)
RNA: B2 RNA with C25U, U28G, A29G, A30G
DNA 1: CAATCTGAATTCCGGTCTCCC
DNA 2: TGGTGGCTACGACGGGATT
B38: UGGUCCG (DNA:RNA)
RNA: B2 RNA with C25U, A29C, A30C
DNA 1: CAATCTGAATTCCGGTCTCCC
DNA 2: TGGTGGCTACGACGGGATT
B39: UGGUGUG (DNA:RNA)
RNA: B2 RNA with C25U, A29G, A30U
DNA 1: CAATCTGAATTCCGGTCTCCC
DNA 2: TGGTGGCTACGACGGGATT

Where a chain is given by its changes, count along the chain named. Over roughly 16,000 sequences, “ka relative to ugcaugu” has its median near 0.096; the highest 2% begin near 0.35. The full list was thinned out, with the highest values kept by preference.

This test concerns the target T1, RBFOX1 RRM RbFoxmut (Fox-RRM*). Put plainly: EMSA; HiTS-Eq, 1 nM pool, 10 min; buffer printed only for the single-RNA assays: 10 mM Tris pH 7.5, 150 mM NaCl, 3.4 mM EDTA, 0.001% NP-40, 30 C. The note with it: tags: His6 N-terminal (pET28a); label: 5' 32P. An outline of the steps:
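These values rest on relative association constants, computed from read-count changes of each RNA species versus the control reaction and normalised to the cognate motif. Reads came from free RNA recovered by 8% native PAGE after purified RbFox RRM (wild type or mutant) at increasing concentrations was equilibrated for 10 min in 50 µL with 1 nM of a 5′-radiolabelled pool with 7 randomized nucleotides and DNA-annealed flanks.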
B1: the binding signal was 0.053 KA relative to UGCAUGU.

Take B2: the binding signal was 0.0872 KA relative to UGCAUGU.

For B3, the binding signal is 0.0703 KA relative to UGCAUGU.

As for B4, the binding signal was 0.0626 KA relative to UGCAUGU. B5: the binding signal was 0.115 KA relative to UGCAUGU.

As for B6, the binding signal was 0.462 KA relative to UGCAUGU. Then B7, with 0.299 KA relative to UGCAUGU; and B8, with 0.431 KA relative to UGCAUGU; and B9, with 0.0983 KA relative to UGCAUGU. Then B10, with 0.102 KA relative to UGCAUGU. Turning to B11, the binding signal was 0.128 KA relative to UGCAUGU. In the case of B12, the binding signal was 0.0954 KA relative to UGCAUGU. As to B13, the binding signal is 0.147 KA relative to UGCAUGU.

Regarding B14, the binding signal was 0.152 KA relative to UGCAUGU.

For the molecule B15, the binding signal is 0.954 KA relative to UGCAUGU. Then B16, with 1.33 KA relative to UGCAUGU; and B17, with 0.197 KA relative to UGCAUGU; and B18, with 0.142 KA relative to UGCAUGU. Then B19, with 0.0864 KA relative to UGCAUGU.

For B20, the binding signal is 0.128 KA relative to UGCAUGU. Turning to B21, the binding signal was 0.13 KA relative to UGCAUGU. Turning to B22, the binding signal was 0.492 KA relative to UGCAUGU.

On to B23, for which the binding signal was 0.14 KA relative to UGCAUGU. The result for B24 reads 0.0975 KA relative to UGCAUGU; that for B25, 0.124 KA relative to UGCAUGU; that for B26, 0.0928 KA relative to UGCAUGU.

Turning to B27, the binding signal was 0.0573 KA relative to UGCAUGU. Turning to B28, the binding signal is 0.109 KA relative to UGCAUGU. As for B29, the binding signal was 0.347 KA relative to UGCAUGU. As for B30, the binding signal is 0.0997 KA relative to UGCAUGU. The result for B31 reads 0.305 KA relative to UGCAUGU.

In the case of B32, the binding signal is 0.375 KA relative to UGCAUGU.

Regarding B33, the binding signal is 0.38 KA relative to UGCAUGU. The result for B34 reads 0.149 KA relative to UGCAUGU; that for B35, 0.273 KA relative to UGCAUGU. On to B36, for which the binding signal was 0.947 KA relative to UGCAUGU. Then B37, with 0.0903 KA relative to UGCAUGU; and B38, with 0.265 KA relative to UGCAUGU. Consider B39, for which the binding signal is 0.498 KA relative to UGCAUGU.
